p53ts 32C kill: kills p53ts cells at the permissive temperature | H1299-p53A138V at 32C, ATP luminescence viability, 24 h | Potency, µM (top dose mostly 46.1 µM), usual class: cytotoxic | actives 0.93% (n = 130,000); note: nearly all actives have a fitted effect of over 55% in size
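Cells: H1299 p53ts (A138V), 600/well, pre-incubated 16–30 h at 37C. Cpd up to 46 uM, 24 h, 32C. Readout: ATPlite luminescence, 20 min RT. Normalization: DMSO vs tamoxifen 100 uM. AC50 by Hill equation.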
p53ts 39C tox: kills p53ts cells at the nonpermissive temperature. H1299-p53A138V viability at 39C, ATP luminescence, 24 h. Potency, µM (titrated, usually from 46.1 µM), usual class: cytotoxic. actives 1.5% (n = 130,000); note: nearly all actives have a fitted effect of over 55% in size
Luciferase inh: inhibitors of firefly luciferase; P08659; purified firefly luciferase, luminescence, 8 min; Potency, µM (series often up to 57.1 µM), actives largely listed as inhibitors; actives 2.2% (n = 72,000); AID 411; note: nearly all actives have a fitted effect of over 40% in size
Target sequence (P08659 whole entry, looked up): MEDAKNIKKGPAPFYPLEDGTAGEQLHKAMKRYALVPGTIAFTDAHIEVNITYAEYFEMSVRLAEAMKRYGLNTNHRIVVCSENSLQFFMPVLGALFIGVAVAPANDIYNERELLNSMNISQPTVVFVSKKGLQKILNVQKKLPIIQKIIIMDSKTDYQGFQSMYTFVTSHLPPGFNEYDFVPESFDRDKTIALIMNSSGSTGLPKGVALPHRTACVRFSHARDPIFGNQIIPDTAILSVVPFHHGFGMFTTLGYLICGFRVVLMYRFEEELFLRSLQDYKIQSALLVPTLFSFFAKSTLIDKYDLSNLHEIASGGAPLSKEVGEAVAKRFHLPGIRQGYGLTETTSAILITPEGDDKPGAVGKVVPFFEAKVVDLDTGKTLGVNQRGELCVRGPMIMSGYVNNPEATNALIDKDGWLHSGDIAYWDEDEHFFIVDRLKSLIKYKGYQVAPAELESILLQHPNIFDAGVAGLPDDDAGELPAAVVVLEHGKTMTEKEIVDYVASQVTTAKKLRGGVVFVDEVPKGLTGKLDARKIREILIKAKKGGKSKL
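Titration-based qHTS; buffer 50 mM imidazole pH 7.2, 50 mM KCl, 7 mM MgCl2, 10 uM ATP, 0.01% Tween 20, 0.05% BSA; luciferase/luciferin detector mix added after compound; 8 min, ambient; luminescence.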
A number is an active result; – = inactive; ? = inconclusive; · = no result given; ! = not confirmed by another sample; [ ] = dose if it differs, or a comment. Most compounds without a hit are left out; they make up all but 2.6% or so of the library. Calls come from the whole dose curve; as a rule, active = well fitted curve in the direction sought with a large enough effect; inconclusive = small, poorly fitted or top-dose-only effect, or another doubt; inactive = no such curve, though single readings can be large; an effect the other way counts as inactive or inconclusive.

SMILES	p53ts 32C kill	p53ts 39C tox	Luciferase inh
Cc1onc(-c2c(F)cccc2Cl)c1C(=O)NC1=NCCS1	–	–	·
COc1ccccc1N1CCN(Cc2cc(Br)c(O)c3ncccc23)CC1	–	15.8µM	–
CC(C)c1ccc(Nc2cc(C(=O)NCCc3ccccc3)c3ccccc3n2)cc1	–	–	·
O=C(Nc1ccc2nc(-c3cccnc3)[nH]c2c1)c1ccco1	?	–	15.8µM
CCN1CCN(c2cc(C)c3cc(NC(=O)c4cnccn4)ccc3n2)CC1	–	–	–
COc1ccc(S(=O)(=O)Nc2cccc(-c3ccc(N4CCC(C)CC4)nn3)c2)c(OC)c1	10µM	16µM	·
Nc1ccc(-c2nc3ccc(-c4nc5ccccc5o4)cc3[nH]2)cc1	–	–	–
O=S(=O)(Nc1ccc(-c2ccc(N3CCCCCC3)nn2)cc1)c1ccc(C(F)(F)F)cc1	–	–	·
Cc1nn(CCCC(=O)NCc2cccc(Cl)c2)c(=O)c2c1sc1ccccc12	–	–	·
O=C(NCCSc1ccccc1)c1ccccc1	–	–	?
CC(C)=CCC/C(C)=C/CO/N=C1/C[C@@H](O)[C@@H](O)[C@@H]2[C@H]3C(=O)N(c4ccc(F)cc4F)C(=O)[C@@H]3CC[C@H]12	–[9.22 µM]	–[9.22 µM]	–[11.4 µM]
COc1ccccc1Nc1nn2c(=O)c3ccc(C(=O)NCc4cccs4)cc3nc2s1	3.16µM	10µM	·
NC(=O)c1c(NC(=O)c2noc3c2CCCC3)sc2c1CCCC2	–	–	·
COc1ccc(C)cc1NC(=O)c1c2c(nc3ccccc13)C(=O)N(C1CCCCC1)C2	–	10µM	·
COc1cccc(NC(=S)N/N=C2/CCCCc3ccccc32)c1	?	22µM	·
COc1ccc(/C=N/c2nc3ccccc3n2C)cc1OC	–	–	20µM
COc1cc(NC(=O)C(Cc2ccccc2)NS(=O)(=O)c2cccc3nsnc23)cc(OC)c1 (centres undefined)	–	–	·
CCCCN(C)C(=O)c1ccc2c(=O)n3nc(Nc4cc(C)ccc4C)sc3nc2c1	–	–	·
CCc1ccc(C2c3c(-c4cc(C)ccc4O)n[nH]c3C(=O)N2Cc2cccnc2)cc1 (centres undefined)	–	?	·
CCOCc1cc(CN2CCN(c3cccc(C(F)(F)F)c3)CC2)c(O)c2ncccc12	–	?	·
CCCCOc1cccc(C(=O)N2CCN(CCc3ccncc3)CC2)c1	–	–	·
CC(=O)c1ccc(S(=O)(=O)Nc2ccc(-c3ccc(N4CCCCC4)nn3)cc2)cc1	?	4µM	·
CCCCNC(=O)CCC(=O)NNc1nc2ccccc2c2nc(C)nn12	–	–	·
Cc1cc(C(=O)CSc2nncs2)c(C)n1-c1c(C)n(C)n(-c2ccccc2)c1=O	–	–	–
CCOC(=O)c1cnc(SCC(=O)N2CCN(c3ccccc3)CC2)nc1N	–	–	–
SMILES	p53ts 32C kill	p53ts 39C tox	Luciferase inh
N#C/C(=C\c1ccc(O)c(O)c1)C(=O)Nc1ccccc1	?	?	25µM!
O=C(CC1C(=O)N(c2ccc(F)cc2)C(=O)N1Cc1ccc2c(c1)OCO2)Nc1ccc(Cl)cc1 (centres undefined)	–	–	·
COc1ccc(Cn2c(SCc3ccc(C(=O)NC(C)c4ccccc4)cc3)nc3cccnc32)cc1 (centres undefined)	–	–	·
CCN(CC)C(=O)CSc1nc2cc3c(cc2c(=O)n1Cc1ccc(C(=O)NCCc2ccc(OC)c(OC)c2)cc1)OCO3	–	–	·
N#Cc1cn(-c2ccccc2)nc1-c1ccccc1	–	–	–
COC(=O)c1ccc(NC(=O)c2cccc(OC)c2)cc1	13µM	?	?
O=C(CCc1nc2ccccc2[nH]1)N1CCN(C(=O)c2ccco2)CC1	–	–	–
COc1cccc(-c2cn3c(n2)sc2cc(C(=O)NCCc4ccc(OC)c(OC)c4)ccc23)c1	–	–	·
CCOC(=O)c1ccc(CN(Cc2ccc(F)cc2)S(=O)(=O)c2cc(C(=O)Nc3cccc(C(F)(F)F)c3)ccc2F)cc1	–	–	·
COCCNC(=O)Nc1cc(C(=O)NCc2ccc(C(C)C)cc2)ccc1N1CCCC1	–	–	·
COc1ccc(S(=O)(=O)NCC(c2ccco2)S(=O)(=O)c2cccs2)cc1OC (centres undefined)	–	–	·
CCCCNC(=O)CCC(=O)NNc1nc2ccccc2c2nc(-c3ccccc3)nn12	–	13µM	·
CCOC(=O)c1ccccc1NC(=O)N1CCN2CCCCC2C1 (centres undefined)	–	–	·
O=C(Nc1ccc(Nc2ccccc2)cc1)c1ccco1	?	?	13µM
CSc1nnc(-c2ccccc2)o1	–	–	–
O=C(Nc1ccc2c(c1)nc1n2CCSC1)c1ccco1	2µM	3.2µM	6.3µM
COC(=O)c1ccc(NC(=O)c2ccccc2NS(C)(=O)=O)cc1	–	–	16µM
NC(N)=NC(=O)c1nc(Cl)c(N)nc1N	–	–	–
CCOC(=O)c1cc2c(=O)n3ccccc3nc2n(Cc2ccco2)c1=NC(=O)c1c(F)cccc1Cl	–	–	·
CCCc1ccc(-c2ccc(F)c(N)c2)nc1	4µM	7.9µM	2µM
COc1cccc(NC(=O)c2cnn(-c3ccccc3)c2-n2cccc2)c1	–	–	·
COc1cc(NC(=O)c2ccc3oc(=O)c(S(=O)(=O)c4ccccc4)cc3c2)cc(OC)c1	16µM	?	·
COc1ccc2oc(-c3ccc(O)cc3)cc(=O)c2c1	5µM	7.9µM	?
O=C(CCn1c(=O)sc2ccccc21)Nc1nccs1	?	?	20µM
CCCC[C@@H]1C[C@H]1C(NC(=O)c1cccnc1)c1ccc(-c2ccccc2)cc1 (some centres undefined)	–	–	·
SMILES	p53ts 32C kill	p53ts 39C tox	Luciferase inh
Cc1nc(-c2ccc3c(c2)OCO3)cs1	–	–	·
COc1cccc(-c2cc(C(=O)N3CCCc4ccccc43)no2)c1	?	?	–
Fc1ccc2nc3[nH]c4ccccc4c3nc2c1	?	?	6.3µM
COc1cccc(NS(=O)(=O)c2ccc3c(c2)n(C)c(=O)c(=O)n3C)c1	–	–	–
CCCC[C@@H]1C[C@H]1C(NC(=O)c1ccccc1)c1ccccc1 (some centres undefined)	–	–	·
CC#C[C@@]1(O)CC[C@H]2[C@@H]3CCC4=CC(=O)CCC4=C3[C@H](c3ccc(N(C)C)cc3)C[C@]21C	–	–	–
CC(NC(=O)CCCn1c(=O)c2cccn2c2cccnc21)c1ccccc1 (centres undefined)	–	–	·
CCOc1ccccc1NC(=O)c1ccc(NC(=O)c2ccco2)cc1	–	–	·
Cc1cccc(-c2nc(CSc3nncn4c3cc3oc(C)cc34)c(C)o2)c1	–	–	·
COc1cccc(C(=O)Nc2ccc(C(=O)O)cc2)c1	–	–	–
Cc1ccc(-n2c(C)cc(C(=O)CSc3nncs3)c2C)cc1	13µM	?	25µM
c1ccc(-c2cccc(-c3ccccn3)n2)nc1	?	0.794µM	–
COc1ccc(-c2cc(C(=O)OCC(=O)N(C)C)c3ccccc3n2)cc1	?	?	20µM
CSCCNC(=O)c1ccc(C(C)(C)C)cc1	10µM	?	13µM
COc1ccc(C(=O)CSc2nn3c(=O)c(C(C)(C)C)nnc3s2)cc1	–	–	–
Cn1nnnc1SCCCNCc1cc(Br)ccc1OCc1ccccc1F	–	–	·
Nc1nc(C2C(=O)CCCC2=O)cs1	–	–	–
CC1CCc2onc(C(=O)N3CCN(c4ccc(F)cc4)CC3)c2C1 (centres undefined)	–	–	·
Clc1ccc2nc(-c3ccc(N4CCOCC4)cc3)c(Nc3ccccc3)n2c1	–	–	·
CCn1cnc2cc(NC(=O)c3ccco3)ccc21	13µM	8.9µM	·

Screens from PubChem.
